Data as given in PubChem BioAssay (NCATS).
Records with an inconclusive call do not appear. Where a call stands in place of a potency, no number is given. Active and inactive are the calls of the source. Calls follow the shape of the dose curve; as a rule, active = well fitted cell-killing curve with a large enough effect; inconclusive = small, poorly fitted or top-dose-only effect, or effect the other way; inactive = no such curve, though single readings can be large or run the other way.

Experiment: Quantitative High-Throughput drug screen in 47 multiple myeloma cell lines against the NCATS MIPE library collection: JIM1_ECACC cell viability assay (AID 1918964)
Settings: JIM1 myeloma viability, CellTiter-Glo ATP luminescence, 48 h; series mostly up to 45.8 µM
In short: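 Luminescent ATP measurement with CellTiter-Glo gives viability, scaled between DMSO-only wells (100%) and media-only wells (0%). Cells, 500 per well, faced library compounds for 48 hours at 37C.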

| Compound | outcome |
| --- | --- |
| C[C@]12CCC(=O)C=C1CC[C@@H]1[C@H]3CC[C@](C)(O)[C@@]3(C)CC[C@@H]12 | inactive |
| CN1C(=O)CCS(=O)(=O)C1c1ccc(Cl)cc1 (stereo not given) | inactive |
| COc1cc(OC)c(OC)cc1C=O | inactive |
| C[C@]12CC[C@@H]3c4ccc(OC(=O)N(CCCl)CCCl)cc4CC[C@H]3[C@@H]1CC[C@@H]2OP(=O)(O)O | inactive |
| C[C@]12CC[C@H]3[C@@H](CC[C@@]45O[C@H]4C(O)=C(C#N)C[C@]35C)[C@H]1CC[C@H]2O | inactive |
| CC(C)C[C@H](CN)CC(=O)O | inactive |
| CC(C)c1cccc(C(C)C)c1O | inactive |

Experiment: Quantitative High-Throughput drug screen in 47 multiple myeloma cell lines against the NCATS MIPE library collection: INA6_PLB cell viability assay (AID 1918965; also: nearly all actives have a fitted effect of over 55% in size; also: potency is read from the fitted curve at half-maximal effect)
Settings: INA6 myeloma viability, CellTiter-Glo ATP luminescence, 48 h; series mostly up to 45.8 µM
Source text: PI: Beverly A. Mock Ph.D.
Laboratory of Cancer Biology and Genetics,
Center for Cancer Research, National Cancer Institute,
National Institute of Health, Bethesda, Maryland
Drug resistance and disease progression are common in multiple myeloma (MM) patients, underscoring the need for new therapeutic combinations. […] We hypothesized that effective combinations would reduce MYC expression and enhance p16 activity. […] These preclinical data identify potentially useful drug combinations for evaluation in drug-resistant MM and reveal potential mechanisms of combined drug sensitivity.
Described herein is the primary MIPE qHTS used to cherrypick compounds. Validated compounds were then further tested for potential synergistic activiy.
[1] Peat TJ, Gaikwad SM, Dubois W, Gyabaah-Kessie N, Zhang S, Gorjifard S, Phyo Z, Andres M, Hughitt VK, Simpson RM, Miller MA, Girvin AT, Taylor A, Williams D, D'Antonio N, Zhang Y, Rajagopalan A, Flietner E, Wilson K, Zhang X, Shinn P, Klumpp-Thomas C, McKnight C, Itkin Z, Chen L, Kazandijian D, Zhang J, Michalowski AM, Simmons JK, Keats J, Thomas CJ, Mock BA. Drug combinations identified by high-throughput screening promote cell cycle transition and upregulate Smad pathways in myeloma. Cancer Lett. 2023 Aug 1;568:216284. doi: 10.1016/j.canlet.2023.216284. Epub 2023 Jun 24. PMID: 37356470; PMCID: PMC10408729.
SEQUENCE No. (e.g., 1, 2, 3, etc.); […] (e.g., Cells, Incubation, Reagent, etc.); VALUE and DESCRIPTION.
1; Cells; 5 uL; white, solid bottom 1536-well Greiner assay plate.
2; Compounds; 23 nL; Kalypsis pin tool (Wako USA) equipped with a 1536-well pin head to transfer to the assay plates.
3; Incubation; 48 hours; 37C incubation.
4; Reagent;5uL; CellTiter Glo (Promega).
5; Detector; 425V; Luminescence; Viewlux PerkinElmer.
NOTES (numbers refer to Sequence numbers above)
1. The cell-based screening methods employed in this study were like those previously published. Briefly, the corresponding myeloma cell lines were screened in 1,536-well plates with 500 cells, 5-uL per well for inhibition of cell viability (assessed by measuring ATP levels with CellTiterGlo).
2. NCATS MIPE 4.0 library of approved and investigational drugs were added using the Kalypsis pin tool. Wells treated with DMSO only for 100% viability and media only wells for 0% viability were used as controls.
3. The assay plates were covered and incubated for 48 hours in a 37C, 5% CO2 incubator with controlled humidity.
4. After 48 hours, CellTilter-GloTM luminescent substrate mix (Promega) reagent was added to the assay plate and plates we incubated for 5 min at room temperature.
5. Signal was measured as median relative luminescence units on a ViewLux (PerkinElmer) multiplate reader.
[1] Heske CM, Davis MI, Baumgart JT, Wilson K, Gormally MV, Chen L, Zhang X, Ceribelli M, Duveau DY, Guha R, Ferrer M, Arnaldez FI, Ji J, Tran HL, Zhang Y, Mendoza A, Helman LJ, Thomas CJ. Matrix Screen Identifies Synergistic Combination of PARP Inhibitors and Nicotinamide Phosphoribosyltransferase (NAMPT) Inhibitors in Ewing Sarcoma. Clin Cancer Res. 2017 Dec 1;23(23):7301-7311. doi: 10.1158/1078-0432.CCR-17-1121. Epub 2017 Sep 12. PMID: 28899971; PMCID: PMC6636827.

| Compound | Potency |
| --- | --- |
| CN1C(=O)CCS(=O)(=O)C1c1ccc(Cl)cc1 (stereo not given) | inactive |
| C[C@](O)(CS(=O)(=O)c1ccc(F)cc1)C(=O)Nc1ccc(C#N)c(C(F)(F)F)c1 | 1.18 µM (active) |
| COc1cc(OC)c(OC)cc1C=O | inactive |
| O=C(O)CCCc1ccc(N(CCCl)CCCl)cc1 | 18.7 µM (active) |
| CC(NC(C)(C)C)C(=O)c1cccc(Cl)c1 (stereo not given) | inactive |
| CC(C)C[C@H](CN)CC(=O)O | inactive |
| CC(C)c1cccc(C(C)C)c1O | inactive |
| CCC1(c2ccc(N)cc2)CCC(=O)NC1=O (stereo not given) | inactive |
